Screen size: about 220,000 compounds; about 2,400 (1.1%) were called active. Only a selection was taken, and actives are over-represented in it overall. A number with no mark means an inactive call.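 Rule for the calls: active = inhibition above the campaign mean plus 3 SD over all tested compounds (cut at about 24% in these data); inactive = the rest.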

The inhibition is the drop in the measured response relative to a control, in per cent.

This experiment in a line: reduced viability of JAK2V617F-dependent Ba/F3 cells, primary screen, JAK2V617F inhibitor project, cell-based, Ba/F3 EpoR-JAK2V617F, luminescence (AID 1446).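 Note: cytokine-independent growth of Ba/F3 cells driven by EpoR plus mutant JAK2; 0% = DMSO-treated cells and 100% = JAK inhibitor I control.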 The conditions noted are these: ATP luminescence, at 5.6 µM, stronger effect = higher value.
For `CCOC(=O)C(Sc1ncc(C#N)c(N)n1)C(C)C` (stereo not drawn), the inhibition was -2.24%. The same measure for `Cn1c(N)c(C(=O)COC(=O)/C=C/c2ccc(OC(F)F)cc2)c(=O)n(C)c1=O`: 2.97%; for `Cc1cc(N2CCN(Cc3ccc4c(c3)OCO4)CC2)n2ncnc2n1`: 4.15%; for `CCCC1=Nc2cc(C(=O)NCc3ccco3)ccc2Sc2ccccc21`: 81.1% (active). The figure for `Cc1noc(C)c1COc1cccc(C(=O)Nc2cccnc2)c1` is -0.6%; for `CC1=NOC(=O)/C1=C\c1ccccc1` it is -4.85%. The same measure for `Cc1ccc(O)c(CNc2nc3ccccc3n2C)c1`: 1.4%. With `Cc1ccc(NC(=O)C(=O)NCc2ccco2)c(C)c1`, the inhibition was -1.41%. The same measure for `C=CCSc1nnc(NC(=O)c2ccc(NC(C)=O)cc2)s1`: -0.62%; for `O=c1cc(-c2ccccc2)[nH]c2cc(F)ccc12`: 70.7% (active). On to `CCc1ccc(NC(=O)N2CCN(c3ccccc3)CC2)cc1`, for which the inhibition is 0.49%. The same measure for `COc1ccc(Nc2cc(C)nc(-n3nc(C)cc3C)n2)cc1`: 76.7% (active); for `Cn1c(SCC(=O)N/N=C/c2ccc(O)c(O)c2)nc2ccccc21`: 0.9%. The same measure for `Cc1cc(C)n(CC(O)CN(c2ccccc2)S(=O)(=O)c2ccc3ccccc3c2)n1` (stereo not drawn): 0.98%; for `Cc1cc(C)c(NC(=S)N2CCCC2C(=O)O)c(C)c1` (stereo not drawn): -0.43%. The same measure for `COc1ccc(CCNS(=O)(=O)c2ccc(C(=O)NCc3ccco3)cc2)cc1OC`: -0.49%; for `COc1ccc(C(=O)NNC(=S)NC(=O)c2ccccc2[N+](=O)[O-])cc1`: 0.22%; for `O=C(O)CS/C(=C\c1ccc(F)cc1)c1nc2ccccc2s1`: -2.1%.

With `CC(=O)Nc1ccc(C(=O)/C=C/c2ccc[nH]2)cc1`, the inhibition is 0.42%. The figure for `CN(Cc1ccc2nsnc2c1)Cc1nc(Cc2cccc(F)c2)no1` is 47.5% (active); for `O=C(N/N=C/c1coc2ccccc2c1=O)c1cc2ccccc2o1` it is 2.09%. As to `Cc1ccc(Oc2ccc(N)cc2)cc1`, the inhibition was 0.92%. The same measure for `Oc1ccc(/C=N/Nc2ccc(C(F)(F)F)cn2)cc1O`: 72% (active). The same measure for `S=c1[nH]nc(-c2ccccc2)n1/N=C/c1c[nH]c2ccccc12`: -2.71%. The same measure for `CCn1c(CSCc2c(Cl)cccc2Cl)n[nH]c1=S`: -2.13%; for `O=C(Nc1nc2ccc([N+](=O)[O-])cc2s1)c1ccncc1`: -1.41%; for `CC(NC(=O)C(=O)Nc1nccs1)c1ccccc1` (stereo not drawn): -0.5%.

As to `CCN1CCN(CCNC(=O)c2ccc(/C=C3/Sc4ccccc4N(Cc4cccc(C)c4)C3=O)cc2)CC1`, the inhibition is 4.4%. Regarding `CCOC(=O)N1CCN(C(=O)C2CCN(c3ncnc4c3sc3cccc(F)c34)CC2)CC1`, the inhibition is 43.9% (active).

As for `COc1ccc2c(c1OC)C(=O)OC2c1c(O)nc(SC)n(-c2ccccc2)c1=O` (stereo not drawn), the inhibition is -4.02%.

Take `CSCC(NS(=O)(=O)c1ccc(C)cc1)C(=O)O` (stereo not drawn): the inhibition was -0.95%.

`CC[n+]1c(C)n(-c2ccccc2)c2ccc(NC(C)=O)cc21`: the inhibition is 70.6% (active). The figure for `COc1ccc(OCCC(=O)c2ccc(OC)cc2)cc1` is -0.79%; for `C/C(=N\NC(=O)C(N)=O)c1ccc2c(c1)OCCO2` it is 1.44%; for `Cn1c(CCN2CCCCCC2)nc2cc(NC(=O)Nc3ccccc3)ccc21` it is 77.4% (active). In the case of `COc1ccc(N2CCN(C(=O)CCSCc3ccccc3F)CC2)cc1`, the inhibition was -2.23%. The figure for `COc1ccc(C(=O)NC(=S)Nc2ccc(N3CCCC3)cc2)cc1OC` is -0.26%; for `Cc1ccc(S(=O)(=O)Nc2ccc3ncccc3c2)cc1` it is 32.3% (active).

`Cn1cccc1-c1nc2ccccc2n1C`: the inhibition is 3.85%. As for `O=C(C[n+]1cc(-c2ccc(Cl)c(Cl)c2)n2c1CCC2)c1cccs1`, the inhibition is 4.8%. Regarding `O=C(Nc1ccc2c(c1)OCCO2)c1cnccn1`, the inhibition was 0.76%. For `O=C(NNC(=O)c1csc(-c2cccnc2)n1)Nc1ccc(Cl)cc1`, the inhibition was -0.26%. For the compound `Cc1ccc(NC(=O)CC2S/C(=N/N=C3\CCCc4ccccc43)NC2=O)cc1` (stereo not drawn), the inhibition is -2.25%. The same measure for `CCc1cccc(NC(=O)CCNS(=O)(=O)c2cccc3nonc23)c1`: -3.57%. The figure for `COc1ccccc1N1CCN(Cc2ccc(OC)c3ccccc23)CC1` is 26.8% (active); for `CC(C)c1nc2ccc(C(=O)O)cc2[nH]1` it is -2.92%. As to `O=C(CCl)Nc1ccc(Sc2ccc(NC(=O)CCl)cc2)cc1`, the inhibition is 39.2% (active). The figure for `CCOC(=O)c1ccc(NC(=O)Cn2nnc(-c3ccc(C)cc3)n2)cc1` is -1.34%; for `O=C(Cc1ccccc1)Nc1c(Cl)ccc2nsnc12` it is -3.82%.

With `CN(NC(=O)c1ccccc1F)c1nc(C(F)(F)F)nc2ccccc12`, the inhibition was 73.2% (active). As for `CCn1c2ccccc2c2cc(CC(N)=O)ccc21`, the inhibition was 2.78%.

As to `COc1ccc(CN(C)Cc2nc3cc(OC)c(OC)cc3c(=O)[nH]2)c(OC)c1`, the inhibition was 1.74%. The figure for `CON(C)S(=O)(=O)c1ccc2c(c1)NC(=O)C1CCCN21` (stereo not drawn) is 1.23%; for `CCC1(C(=O)c2ccccc2)C(c2cccc([N+](=O)[O-])c2)C1(C(=O)OC)C(=O)OC` (stereo not drawn) it is -2.96%. The figure for `O=C1N/C(=C/c2cccn2-c2ccccc2)C(=O)N1c1cccc(Cl)c1` is 51.8% (active); for `COc1ccc(Cc2cc(-c3ccc(F)cc3)n[nH]c2=O)cc1` it is 1.71%; for `COCCCNC(=O)/C=C/c1ccc(OCc2c(F)cccc2Cl)cc1` it is -4.39%. Regarding `CCN1/C(=C/C(=S)Nc2ccccc2)Sc2ccccc21`, the inhibition was -4.02%. The figure for `OCCN1CCN(C(=S)c2ccc(-c3ccccc3)cc2)CC1` is -5.03%; for `CCOC(=O)C1C(c2ccc(OC)c(OC)c2)c2c([nH][nH]c2=O)CC1(C)O` (stereo not drawn) it is -0.54%. The same measure for `Cc1onc(NC(=O)c2ccc([N+](=O)[O-])o2)c1Br`: 2.15%; for `CC1CCN(S(=O)(=O)c2ccc(S(=O)(=O)NCc3cccnc3)cc2)CC1`: 0.32%.

Regarding `Cc1ccc(OCC(=O)Nc2ccc(S(=O)(=O)Nc3ccccn3)cc2)cc1`, the inhibition is -2.67%.
